# PubChem BioAssay (Tox21)
# Inconclusive results are not listed. A call without a number means that no potency is given here. A number with no mark means an inactive call. Calls of active or inactive are those of the source. The call rests on the fitted dose curve; in most records, active means well fitted cell-killing curve with a large enough effect in the repeat runs; inconclusive means weak or mixed curves, or effect the other way; inactive means flat fitted curve, though single readings scatter.
# Experiment: cAMP Responsive Elements (CRE) small molecule antagonists, cell-based qHTS assay: qHTS cell viability counter screen (AID 2060913); further: nearly all actives have a fitted effect of over 40% in size
# Conditions: CRE-bla HEK293T viability, CellTiter-Glo luminescence, 5 h; series mostly up to 92.4 µM
# How it was run: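 CRE-bla HEK293T cells (2,000/well, 18 h) given compound plus NKH477 0.25 uM final for 3 h at 37C; viability counter-screen by CellTiter-Glo luminescence in same wells after 30 min.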
SMILES,Potency,"viability change, negative = cytotoxic"
COC(=O)OC,inactive,
O=C(OCC(COC(=O)c1ccccc1)(COC(=O)c1ccccc1)COC(=O)c1ccccc1)c1ccccc1,inactive,
C=C(C)C(=O)OCc1ccccc1,inactive,
CCCCCCC(C)O (stereo not given),inactive,
BrCc1cccc(Oc2ccccc2)c1,inactive,
COCCOC(=O)c1ccccc1C(=O)OCCOC,inactive,
FC(F)(F)C(Cl)Br (stereo not given),inactive,
CCCCN1C(=O)c2ccccc2C1=O,inactive,
Nc1nc(-c2ccc([N+](=O)[O-])cc2)cs1,inactive,
c1ccc2c(CC3=NCCN3)cccc2c1,inactive,
CC(=O)c1c(C)c([N+](=O)[O-])c(C(C)(C)C)c([N+](=O)[O-])c1C,inactive,
CNCCCC1c2ccccc2C=Cc2ccccc21,inactive,
C=CCSSCCC,inactive,
CCCCNc1ccc(C(=O)OCCN(C)C)cc1,inactive,
Brc1cc(Oc2cc(Br)c(Br)c(Br)c2Br)c(Br)c(Br)c1Br,inactive,
NC(=S)Nc1cccc2ccccc12,,19.4% [at 8.39 µM]
CN1CCN(CC(=O)N2c3ccccc3C(=O)Nc3cccnc32)CC1,,8.13% [at 8.39 µM]
CN1[C@@H]2CC[C@H]1CC(OC(=O)C(O)c1ccccc1)C2 (stereo not given in full),inactive,
CCCCCCOC(=O)CC(CC(=O)OCCCCCC)(OC(=O)CCC)C(=O)OCCCCCC,inactive,
CCC(C)O (stereo not given),inactive,

SMILES,Potency,"viability change, negative = cytotoxic"
CCN(CC)C(=O)C1CN2CCc3cc(OC)c(OC)cc3C2CC1OC(C)=O (stereo not given),inactive,
CCN(CC)CCOC(=O)C1(c2ccccc2)CCCC1,inactive,
O=C=NCC1CCCC(CN=C=O)C1 (stereo not given),inactive,
O=C=NC1CCC(CC2CCC(N=C=O)CC2)CC1 (stereo not given),inactive,
NCC[C@H](O)C(=O)N[C@@H]1C[C@H](N)[C@@H](O[C@H]2O[C@H](CN)[C@@H](O)[C@H](O)[C@H]2O)[C@H](O)[C@H]1O[C@H]1O[C@H](CO)[C@@H](O)[C@H](N)[C@H]1O,,0.2% [at 0.349 µM]
CC1(N)CCC(C(C)(C)N)CC1 (stereo not given),inactive,
Cc1cc(=O)oc2cc(O)cc(O)c12,inactive,
COc1cc(C(=S)N2CCOCC2)ccc1O,inactive,
CC(C)CCCC(C)N (stereo not given),inactive,
N[C@H]1CN(c2c(F)cc3c(=O)c(C(=O)O)cn(C4C[C@H]4F)c3c2Cl)CC12CC2 (stereo not given in full),inactive,
CCCCCCCCCOC(C)=O,inactive,
Cc1cccc(C)c1NC(=O)c1cc(S(N)(=O)=O)c(Cl)cc1O,inactive,
CC(=O)OCC(=O)[C@@]12OC(C)(C)O[C@@H]1C[C@H]1[C@@H]3C[C@H](F)C4=CC(=O)C=C[C@]4(C)[C@@]3(F)[C@@H](O)C[C@@]12C,inactive,
O=C1c2ccccc2C(=O)N1SC1CCCCC1,inactive,
CC(C(=O)O)c1ccc2c(c1)Cc1cccnc1O2 (stereo not given),inactive,
CCOC(=O)/C=C(C)/C=C/C=C(C)/C=C/c1c(C)cc(OC)c(C)c1C,inactive,
ON=C1CCCCC1,inactive,
C[C@H]1C[C@H]2[C@@H]3CCC4=CC(=O)C=C[C@]4(C)[C@@]3(Cl)[C@@H](O)C[C@]2(C)[C@@]1(O)C(=O)CO,inactive,
CCCCCCCCCCCC(=O)[O][Sn]([CH2]CCC)([CH2]CCC)[O]C(=O)CCCCCCCCCCC,inactive,
O=C(COCCOCCOCC(=O)Nc1c(I)cc(I)c(C(=O)O)c1I)Nc1c(I)cc(I)c(C(=O)O)c1I,inactive,
